From the supplement of paper PMC11732987, “Enantioselective OTUD7B fragment discovery through chemoproteomics screening and high-throughput optimisation” (Communications Chemistry, 2025)

Key:
Test in all cases: log2 ratio of Biotin-Ahx-Ub-VS probe labelling (fragment/DMSO); higher = less target engagement (more negative = stronger competition), active = hit call of the paper (q ≤ 0.05, log2 ratio ≤ -1)
Conditions in all cases: compound concentration: 200 uM; treatment time: 3 h
[1] = biological target: T1, OTUD6B (UniProt Q8N6M0)
T1 sequence (whole entry): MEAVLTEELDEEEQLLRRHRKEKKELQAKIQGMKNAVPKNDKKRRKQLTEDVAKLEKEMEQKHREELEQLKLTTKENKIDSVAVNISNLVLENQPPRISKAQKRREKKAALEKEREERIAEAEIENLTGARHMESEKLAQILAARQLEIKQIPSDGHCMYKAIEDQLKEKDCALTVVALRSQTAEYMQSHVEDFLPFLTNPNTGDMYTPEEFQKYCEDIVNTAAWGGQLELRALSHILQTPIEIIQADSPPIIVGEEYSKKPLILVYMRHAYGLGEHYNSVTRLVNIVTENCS
How it was run: (§1)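 HEK293T lysate (495 µg per sample, in Tris/CHAPS/IGEPAL buffer with protease inhibitors) was exposed in triplicate for 3 h to fragment at 200 µM or to vehicle, then to Biotin-Ahx-Ub-VS at 0.5 µM final for 1 h. Labelled DUBs were enriched on NeutrAvidin, digested with LysC and trypsin, and analysed by diaPASEF LC-MS/MS. Spectronaut label-free quantities were normalised to the global median, and values are average log2 ratios of fragment over vehicle from an unpaired t-test. Only proteins with ≥2 unique peptides were used.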

[2] = biological target: T2, OTUD7B (UniProt Q6GQQ9)
T2 sequence (whole entry): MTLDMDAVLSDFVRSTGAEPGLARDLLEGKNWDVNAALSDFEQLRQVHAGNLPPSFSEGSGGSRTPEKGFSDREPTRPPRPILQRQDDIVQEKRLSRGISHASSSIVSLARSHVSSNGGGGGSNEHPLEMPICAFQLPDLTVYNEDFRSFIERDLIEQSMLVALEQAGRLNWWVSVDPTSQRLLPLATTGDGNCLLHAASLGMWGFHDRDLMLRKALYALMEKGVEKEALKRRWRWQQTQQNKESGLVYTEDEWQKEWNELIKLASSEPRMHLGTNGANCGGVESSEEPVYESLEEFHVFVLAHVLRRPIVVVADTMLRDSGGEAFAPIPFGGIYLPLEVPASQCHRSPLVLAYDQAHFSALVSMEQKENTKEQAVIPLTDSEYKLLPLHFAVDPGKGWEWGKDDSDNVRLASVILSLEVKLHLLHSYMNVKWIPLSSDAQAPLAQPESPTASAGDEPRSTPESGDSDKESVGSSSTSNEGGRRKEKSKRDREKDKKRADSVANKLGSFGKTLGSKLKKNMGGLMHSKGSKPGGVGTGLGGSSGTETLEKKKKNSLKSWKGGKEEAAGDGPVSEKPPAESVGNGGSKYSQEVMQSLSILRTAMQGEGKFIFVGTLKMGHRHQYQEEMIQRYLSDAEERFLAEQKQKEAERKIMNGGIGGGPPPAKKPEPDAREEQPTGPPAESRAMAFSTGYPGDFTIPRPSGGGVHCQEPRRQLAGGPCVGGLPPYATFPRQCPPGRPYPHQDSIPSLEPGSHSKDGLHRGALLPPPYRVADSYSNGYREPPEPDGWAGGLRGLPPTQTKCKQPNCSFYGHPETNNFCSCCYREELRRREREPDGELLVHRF
How it was run: as §1

[3] = biological target: PRPF8 (UniProt Q6P2Q9)
How it was run: as §1

[4] = biological target: T3, PSMD7 (UniProt P51665)
T3 sequence (whole entry): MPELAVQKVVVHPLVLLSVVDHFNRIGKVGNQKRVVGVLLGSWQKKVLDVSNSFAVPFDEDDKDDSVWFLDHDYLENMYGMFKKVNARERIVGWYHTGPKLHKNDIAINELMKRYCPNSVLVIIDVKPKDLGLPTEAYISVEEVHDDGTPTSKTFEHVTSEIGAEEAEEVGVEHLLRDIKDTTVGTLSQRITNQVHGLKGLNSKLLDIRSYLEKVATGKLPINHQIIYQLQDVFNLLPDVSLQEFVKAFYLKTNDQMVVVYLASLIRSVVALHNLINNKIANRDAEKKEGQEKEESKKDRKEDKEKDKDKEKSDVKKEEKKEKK
How it was run: as §1

[5] = biological target: UCHL1 (UniProt P09936)
How it was run: as §1

[6] = biological target: T4, UCHL3 (UniProt P15374)
T4 sequence (whole entry): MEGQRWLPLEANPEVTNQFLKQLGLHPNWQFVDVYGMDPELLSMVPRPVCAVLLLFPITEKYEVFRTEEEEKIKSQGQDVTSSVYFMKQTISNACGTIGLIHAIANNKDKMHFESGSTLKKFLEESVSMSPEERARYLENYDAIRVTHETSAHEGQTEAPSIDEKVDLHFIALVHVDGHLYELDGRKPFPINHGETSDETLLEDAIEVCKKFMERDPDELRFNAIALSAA
How it was run: as §1

[7] = biological target: T5, UCHL5 (UniProt Q9Y5K5)
T5 sequence (whole entry): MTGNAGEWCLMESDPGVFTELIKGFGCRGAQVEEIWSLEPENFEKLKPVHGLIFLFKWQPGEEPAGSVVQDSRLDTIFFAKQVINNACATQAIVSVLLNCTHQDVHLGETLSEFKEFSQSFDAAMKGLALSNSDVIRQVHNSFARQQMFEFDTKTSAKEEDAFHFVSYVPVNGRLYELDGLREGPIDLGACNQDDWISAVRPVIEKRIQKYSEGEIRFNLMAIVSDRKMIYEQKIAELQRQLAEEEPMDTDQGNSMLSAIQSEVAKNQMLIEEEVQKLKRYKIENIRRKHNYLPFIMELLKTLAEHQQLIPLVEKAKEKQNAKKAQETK
How it was run: as §1

[8] = biological target: USP10 (UniProt Q14694)
How it was run: as §1

[9] = biological target: T6, USP15 (UniProt Q9Y4E8)
T6 sequence (whole entry): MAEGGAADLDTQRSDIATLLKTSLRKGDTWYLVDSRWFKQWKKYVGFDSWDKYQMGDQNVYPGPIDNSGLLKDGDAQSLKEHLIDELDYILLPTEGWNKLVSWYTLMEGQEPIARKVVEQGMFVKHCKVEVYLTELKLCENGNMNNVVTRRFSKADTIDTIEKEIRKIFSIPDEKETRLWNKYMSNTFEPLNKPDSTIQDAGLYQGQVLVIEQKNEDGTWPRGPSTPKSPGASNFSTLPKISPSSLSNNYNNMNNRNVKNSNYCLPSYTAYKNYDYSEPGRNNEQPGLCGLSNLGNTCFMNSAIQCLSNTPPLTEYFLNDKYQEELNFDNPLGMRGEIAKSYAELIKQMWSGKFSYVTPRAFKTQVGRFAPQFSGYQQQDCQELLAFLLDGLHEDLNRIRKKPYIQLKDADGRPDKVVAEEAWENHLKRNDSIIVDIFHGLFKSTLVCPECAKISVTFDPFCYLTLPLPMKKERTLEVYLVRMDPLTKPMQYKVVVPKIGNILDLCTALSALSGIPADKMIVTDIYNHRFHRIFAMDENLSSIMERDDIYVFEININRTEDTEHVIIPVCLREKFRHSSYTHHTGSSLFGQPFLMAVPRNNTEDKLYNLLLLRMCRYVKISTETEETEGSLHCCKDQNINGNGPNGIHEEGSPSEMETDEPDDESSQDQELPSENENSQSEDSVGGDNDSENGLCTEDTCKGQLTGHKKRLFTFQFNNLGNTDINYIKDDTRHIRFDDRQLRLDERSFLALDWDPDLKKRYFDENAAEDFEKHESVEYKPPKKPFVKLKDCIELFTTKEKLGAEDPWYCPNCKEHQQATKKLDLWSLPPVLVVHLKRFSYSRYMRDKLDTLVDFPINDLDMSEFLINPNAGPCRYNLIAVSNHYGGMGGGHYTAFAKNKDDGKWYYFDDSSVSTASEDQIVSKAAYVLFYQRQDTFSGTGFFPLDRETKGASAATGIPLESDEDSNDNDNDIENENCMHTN
How it was run: as §1

[10] = biological target: USP16 (UniProt Q9Y5T5)
How it was run: as §1

Measured: log2 ratio of Biotin-Ahx-Ub-VS probe labelling

Chain of USP16 (Q9Y5T5 whole entry, looked up): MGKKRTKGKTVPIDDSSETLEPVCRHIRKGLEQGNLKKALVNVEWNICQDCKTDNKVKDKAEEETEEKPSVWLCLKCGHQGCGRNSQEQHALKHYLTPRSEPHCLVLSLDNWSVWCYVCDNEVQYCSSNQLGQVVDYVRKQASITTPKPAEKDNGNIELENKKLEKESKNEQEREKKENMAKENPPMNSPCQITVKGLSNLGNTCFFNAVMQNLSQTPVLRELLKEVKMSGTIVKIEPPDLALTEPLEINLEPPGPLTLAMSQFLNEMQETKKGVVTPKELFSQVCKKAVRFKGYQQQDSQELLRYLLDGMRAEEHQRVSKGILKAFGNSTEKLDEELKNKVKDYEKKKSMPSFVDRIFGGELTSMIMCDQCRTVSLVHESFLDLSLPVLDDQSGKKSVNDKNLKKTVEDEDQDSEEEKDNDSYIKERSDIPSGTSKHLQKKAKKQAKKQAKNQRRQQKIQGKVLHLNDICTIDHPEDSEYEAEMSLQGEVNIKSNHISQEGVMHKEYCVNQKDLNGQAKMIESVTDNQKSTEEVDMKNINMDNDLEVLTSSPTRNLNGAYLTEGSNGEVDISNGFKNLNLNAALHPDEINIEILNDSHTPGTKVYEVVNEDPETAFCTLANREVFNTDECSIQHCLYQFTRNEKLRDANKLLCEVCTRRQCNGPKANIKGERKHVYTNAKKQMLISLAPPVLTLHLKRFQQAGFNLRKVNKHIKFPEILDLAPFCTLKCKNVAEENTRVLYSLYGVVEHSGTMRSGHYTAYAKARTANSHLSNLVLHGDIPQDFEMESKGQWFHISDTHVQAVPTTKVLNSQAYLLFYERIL
Chain of USP10 (Q14694 whole entry): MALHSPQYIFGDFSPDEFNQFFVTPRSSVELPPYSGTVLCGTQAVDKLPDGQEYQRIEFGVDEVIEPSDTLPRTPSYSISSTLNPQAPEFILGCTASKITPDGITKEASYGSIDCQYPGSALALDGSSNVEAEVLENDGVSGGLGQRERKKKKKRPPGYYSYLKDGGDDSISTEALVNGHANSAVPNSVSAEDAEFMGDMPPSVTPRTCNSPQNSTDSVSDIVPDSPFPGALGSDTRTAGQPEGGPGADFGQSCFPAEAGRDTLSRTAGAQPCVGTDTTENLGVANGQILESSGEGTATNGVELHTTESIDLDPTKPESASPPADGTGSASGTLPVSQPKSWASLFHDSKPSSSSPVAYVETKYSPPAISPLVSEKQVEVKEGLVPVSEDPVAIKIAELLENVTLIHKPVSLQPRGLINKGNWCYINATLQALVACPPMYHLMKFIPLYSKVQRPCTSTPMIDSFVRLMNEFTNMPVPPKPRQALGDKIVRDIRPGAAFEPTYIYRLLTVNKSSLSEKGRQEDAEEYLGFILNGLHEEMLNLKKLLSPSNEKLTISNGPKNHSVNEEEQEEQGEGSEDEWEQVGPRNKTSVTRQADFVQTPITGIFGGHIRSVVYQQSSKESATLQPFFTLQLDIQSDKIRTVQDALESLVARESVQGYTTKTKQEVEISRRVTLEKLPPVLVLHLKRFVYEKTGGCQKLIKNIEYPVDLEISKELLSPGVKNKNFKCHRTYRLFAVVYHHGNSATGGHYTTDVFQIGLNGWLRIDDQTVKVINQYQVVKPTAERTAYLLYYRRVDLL
Chain of UCHL1 (P09936 whole entry, looked up): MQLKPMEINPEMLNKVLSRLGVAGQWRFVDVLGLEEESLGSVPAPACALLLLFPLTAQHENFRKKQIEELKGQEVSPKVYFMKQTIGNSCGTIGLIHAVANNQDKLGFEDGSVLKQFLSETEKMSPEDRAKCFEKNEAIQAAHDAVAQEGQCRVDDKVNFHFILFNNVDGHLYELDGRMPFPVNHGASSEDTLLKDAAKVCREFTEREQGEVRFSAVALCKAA

CN(CCC(O)c1ccc(Br)cc1)C(=O)CCl (stereo not given)
inactive: [1] -0.0417 | [3] 0.169 | [4] -0.221 | [6] -0.26 | [7] -0.331 | [8] -0.142 | [9] -0.337 | [10] 0.00689
active: [2] -1.37 | [5] -1.61
